Compound activity: PubChem BioAssay, The Scripps Research Institute Molecular Screening Center
pPAFAH inh = pPAFAH enzyme inhibitors, primary screen, biochemical, fluorescence polarization, human; Platelet-activating factor acetylhydrolase (Homo sapiens), Q13093; recombinant pPAFAH, FP-rhodamine probe fluorescence polarization; inhibition, % at 3.39 µM; 330,000 compounds, 1.5% hits; AID 463082, 2010;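 active = inhibition above the mean inhibition across the screen plus 3 SD, cut at about 25% in these data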;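 note: inhibitors block binding of the rhodamine activity-based probe so polarization drops; 0% = enzyme with DMSO and 100% = wells lacking pPAFAH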
PAFAH1B3 inh = PAFAH1B3 enzyme inhibitors, primary screen, biochemical, fluorescence polarization, human; recombinant PAFAH1B3, FP-rhodamine probe; inhibition, % at 3.39 µM; 340,000 compounds, 0.28% hits;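 active = inhibition above the screen-wide average of all tested compounds plus 3 SD, cut at about 25% in these data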;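 note: 0% = enzyme with DMSO only and 100% = wells lacking PAFAH1B3 protein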
PME-1 inh = PME-1 inhibitors via competitive probe labeling, primary screen, biochemical, fluorescence polarization, FP-Rh probe, HTS; Protein phosphatase methylesterase 1 (Homo sapiens), Q9Y570; recombinant PME-1; inhibition, % at 5.9 µM; 320,000 compounds, 0.53% hits;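 active = inhibition above the campaign mean of all compounds plus 3 SD, cut at about 26% in these data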;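 note: competitive labeling of PME-1 active site by serine hydrolase directed probe; 0% = PME-1 with DMSO and 100% = wells lacking PME-1 enzyme; inhibitors block probe labeling so polarization falls and inhibition rises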
Target sequence (Q9Y570 whole entry, looked up): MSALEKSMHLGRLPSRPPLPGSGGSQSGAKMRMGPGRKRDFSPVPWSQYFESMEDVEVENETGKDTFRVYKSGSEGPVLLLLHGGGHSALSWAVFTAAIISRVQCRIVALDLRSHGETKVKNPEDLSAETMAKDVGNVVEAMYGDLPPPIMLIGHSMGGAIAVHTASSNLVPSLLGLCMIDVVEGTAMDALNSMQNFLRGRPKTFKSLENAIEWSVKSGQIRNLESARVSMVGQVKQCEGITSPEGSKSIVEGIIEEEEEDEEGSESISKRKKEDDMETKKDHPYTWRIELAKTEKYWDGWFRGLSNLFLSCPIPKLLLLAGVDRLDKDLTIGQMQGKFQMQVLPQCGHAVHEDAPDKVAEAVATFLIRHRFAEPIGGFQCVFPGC
PAFAH2 inh = PAFAH2 enzyme inhibitors, primary screen, biochemical, fluorescence polarization, human. inhibition, % at 3.39 µM. 340,000 compounds, 0.99% hits. recombinant PAFAH2, FP-rhodamine activity probe;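 active = inhibition above the mean over all tested compounds plus 3 SD, cut at about 30% in these data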;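 note: inhibitors block probe labeling of enzyme so polarization drops; 0% = enzyme with DMSO and 100% = wells lacking PAFAH2 protein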
Fam108B inh = mouse Fam108B serine hydrolase inhibitors, primary screen, counter-screen for RBBP9 inhibitor project, biochemical, fluorescence polarization; recombinant Fam108B, FP-Rh probe fluorescence polarization; 300,000 compounds, 0.33% hits; inhibition, % at 9.51 µM;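 active = inhibition above the screen mean inhibition plus 3 SD, computed separately per campaign, cut at about 18% in these data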;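 note: inhibitors lower polarization as less probe binds the enzyme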
PAFAH1B2 FP inh = PAFAH1B2 enzyme inhibitors, primary screen, biochemical, fluorescence polarization, human. Platelet-activating factor acetylhydrolase IB subunit alpha2 (Homo sapiens), P68402. recombinant PAFAH1B2, FP-rhodamine activity probe. 340,000 compounds, 1.2% hits. inhibition, % at 3.39 µM;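 active = inhibition above the mean of all tested compounds plus 3 SD, cut at about 24% in these data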;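 note: 0% = enzyme with DMSO and 100% = wells lacking PAFAH1B2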
Target sequence (P68402 whole entry, looked up): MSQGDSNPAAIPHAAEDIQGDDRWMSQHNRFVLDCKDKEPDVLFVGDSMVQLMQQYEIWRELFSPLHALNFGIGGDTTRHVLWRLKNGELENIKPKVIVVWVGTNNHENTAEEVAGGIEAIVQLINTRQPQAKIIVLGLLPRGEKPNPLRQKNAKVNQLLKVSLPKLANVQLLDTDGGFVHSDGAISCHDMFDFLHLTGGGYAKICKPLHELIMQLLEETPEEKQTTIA
Starred values were filed as active, the others as inactive; / = no result given. Hits are enriched below; roughly 2.9% of the tested compounds scored in any of these assays.

SMILES	pPAFAH inh	PAFAH1B3 inh	PME-1 inh	PAFAH2 inh	Fam108B inh	PAFAH1B2 FP inh
CC1=C(C#N)C(c2ccc3ncccc3c2)C(C#N)=C(C)N1	2	7	2	3	0	-4
C[C@@H]1O[C@@H](O[C@H]2[C@H](O)[C@@H](O)[C@H](Oc3c(-c4ccc(O)c(O)c4)oc4cc(O)cc(O)c4c3=O)O[C@@H]2CO)[C@H](O)[C@H](O)[C@H]1O	1	9	-12	-2	/	2
COc1cc2[nH]c(=O)n(CCCCCC(=O)N3CCN(c4ccccc4)CC3)c(=O)c2cc1OC	27*	3	2	2	-2	3
CN(CC(=O)Nc1ccc(F)cc1)C(=O)c1cccc(NS(=O)(=O)c2ccccc2)c1	29*	-1	-2	-3	/	0
Cc1c(C(=O)N/N=C/c2ccc(O)c(Br)c2)sc(N)c1C#N	15	3	29*	1	7	-2
COC(=O)c1ccc(COC(=O)CNS(=O)(=O)c2ccccc2)cc1	2	12	5	7	-2	0
Cc1ccc(/C=C2\SC(=S)N(C3CCS(=O)(=O)C3)C2=O)o1 (stereo not drawn)	11	7	-1	-6	5	-7
Fc1ccc2[nH]c3c(N4CCN(c5ccccc5)CC4)ncnc3c2c1	10	4	46*	14	16	0
Cc1nn(C)cc1CNC(=O)c1ccccc1Br	-1	8	2	4	-1	8
Cc1[nH]c2ccccc2c1C(=O)C(=O)NC1CC1	28*	3	3	1	2	3
Cc1cccc(S(=O)(=O)Nc2ccc(-c3nc4ccc(C)cc4s3)cc2)c1	33*	19	-1	-29	-9	-3
CSc1ccc(Cn2nnc(C(=O)NCCc3ccc(Cl)cc3)c2N)cc1	7	5	1	3	1	3
CCN(Cc1ccccc1)C(=O)CCc1nnc(CCCc2ccccc2)o1	1	10	5	-8	5	26*
Cc1cccc(C)c1NC(=O)CNC(=O)C1COc2ccccc2O1 (stereo not drawn)	2	12	0	14	/	8
COc1ccc(OC)c(CN2CCN(C(=O)CNC(=O)c3ccccc3F)CC2)c1	-4	2	/	1	/	3
CCN(CC)CC(=O)NCC1(c2ccccc2)CCCC1	2	1	1	1	0	26*
CC(C)C1Nc2c(O)cc(Cl)c([N+](=O)[O-])c2C2C=CCC21 (stereo not drawn)	/	-3	/	19	/	42*
COC(=O)c1sc(-c2ccc(C(C)(C)C)cc2)cc1NC(=O)COCC(=O)O	28*	/	-14	/	-10	/
COc1cccc(NC(=O)CSc2nc3ccccc3nc2N2CCCC2)c1	16	4	-3	-7	-7	-4
O=S(=O)(Nc1ccc(S(=O)(=O)Nc2cccc3ccccc23)cc1)c1ccccc1	33*	-1	4	8	-3	30*
CC(C)Cc1nnc(NC(=O)C23CC4CC(CC(C4)C2)C3)s1	-1	0	0	5	3	20
O=C(CSC1=NS(=O)(=O)c2ccccc2N1)N1CCCCC1	-3	1	7	4	0	9
CCN(Cc1cc(=O)n2cc(Cl)c(C)c(Cl)c2n1)Cc1nc2ccccc2c(=O)[nH]1	2	3	-1	8	-2	2
Brc1ccc(/C=N/Nc2nc3ccccc3o2)cc1	4	8	31*	-7	-6	9
COc1ccccc1-c1nnc2sc(COc3ccc(Cl)cc3)nn12	1	-3	-9	6	1	26*
SMILES	pPAFAH inh	PAFAH1B3 inh	PME-1 inh	PAFAH2 inh	Fam108B inh	PAFAH1B2 FP inh
CC1(OC(=O)c2ccco2)C(=O)C=C2C=C(C3CC3)OC=C2C1=O (stereo not drawn)	28*	3	20	12	14	9
CCCCCCCc1nc2c(=O)n(C)c3ccccc3c2o1	31*	4	-2	5	1	1
COc1cc(/C=C(/C#N)C(=O)NCCc2c[nH]c3ccccc23)ccc1OCc1ccccc1F	5	2	1	-9	-2	2
NS(=O)(=O)c1cc(C(=O)O)cc(N2CCCC2)c1Oc1ccccc1	0	-2	-3	-2	-1	29*
CCN(CC)Cc1c(O)ccc2c(=O)c(Oc3ccccc3OC)coc12	4	3	4	2	0	7
C#CCSc1nc(Cc2ccc(Cl)cc2)nc2ccccc12	-1	7	-3	-7	-4	5
COCCn1c(SCCCC(=O)c2ccc(Br)cc2)nnc1-c1ccncc1	1	10	-4	10	-1	3
Cc1ccc(N=Cc2cc3c(cc2[N+](=O)[O-])OCO3)cc1[N+](=O)[O-]	31*	/	8	/	8	/
N#CC1=C(N)c2ccccc2CC12CCCCC2	7	-5	-1	4	1	35*
O=C(N/N=C/c1cc(Br)c(O)c(Br)c1)C1CC1	14	0	-4	-8	-5	9
O=C(NCCC1CCCC1)c1cccs1	2	4	2	-6	-3	4
O=c1cc(-c2ccc([N+](=O)[O-])cc2)nc2cc(-c3ccc(F)cc3)[nH]n12	33*	10	-1	17	8	58*
Fc1ccc(-n2cc(-c3ccccc3)c3c(=S)nc[nH]c32)cc1	30*	2	7	0	-3	1
O=C(COC(=O)c1ccc(O)cc1)c1ccc2c(c1)OCCO2	/	0	/	14	/	3
Cc1ccc(S(=O)(=O)N2CCCCC2)cc1C(=O)Nc1ccc2cn[nH]c2c1	5	6	4	2	-1	4
CC(C)c1ccc(OCC(=O)NC(C)c2ccccc2)cc1 (stereo not drawn)	11	4	3	-2	0	29*
O=S(=O)(c1ccc2ccccc2c1)N1CCOCC1	2	4	3	0	0	4
Cc1ccc(CNS(=O)(=O)c2ccc3c(c2)NC(=O)CO3)cc1	3	10	1	-9	1	26*
O=C(Oc1ccccc1C(=O)Oc1ccccc1)c1ccco1	2	5	4	1	2	3
O=C(Nc1ccc(S(=O)(=O)Nc2ncccn2)cc1)C12CC3CC(CC(Cl)(C3)C1)C2	13	10	/	6	/	30*
Cc1ccc(NC(=O)COC(=O)c2cccc(OC(F)F)c2)cc1S(=O)(=O)N1CCCCC1	-1	-11	-77	11	/	-8
O=C(O)c1ccc(NS(=O)(=O)c2cccc(S(=O)(=O)c3ccc(Cl)c(Cl)c3)c2)cc1	11	-2	7	73*	4	9
COc1cc(C#Cc2ccc3cc(C(C)(C)O)oc(=O)c3c2)cc(OC)c1	-3	7	0	-4	/	-1
Cc1cc(C)nc(SCC(=O)c2cc3ccccc3oc2=O)n1	3	4	2	-1	3	2
